In PubChem BioAssay (Tox21):
Inconclusive results are not listed. Calls of active or inactive are those of the source. Unless noted, calls follow the shape of the dose curve; as a rule, active = well fitted curve in the direction sought with a large enough effect in the repeat runs; inconclusive = weak or mixed curves; inactive = no such curve, though single readings can be large; an effect the other way counts as inactive or inconclusive.

Legend:
[1] = qHTS assay to identify small molecule agonists of the hypoxia (HIF-1) signaling pathway - cell viability counter screen (AID 1224844; calls by dose curve; also: nearly all actives have a fitted effect of over 50% in size)
In short: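 HRE-bla ME-180 cells in medium with 0.5% dialyzed FBS were preincubated 5 hrs at 37C, exposed to compounds for 17 hrs, then viability was read as CellTiter-Glo luminescence after 30 min at room temperature, in the reporter wells.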

[2] = qHTS assay to identify small molecule agonists of the hypoxia (HIF-1) signaling pathway (AID 1224846; active = well fitted activation curve with a large enough effect in the signal ratio in the repeat runs, not every such curve was filed as active; the % refers to the signal ratio)
In short: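 HRE-bla ME-180 cells (beta-lactamase reporter under hypoxia response element) were plated at 2,000 cells/well in medium with 0.5% dialyzed FBS, rested 5 hrs, then given compounds in DMSO for 17 hrs at 37C, 5% CO2. Reporter induction was read with CCF4-AM FRET substrate.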

[3] = qHTS assay to identify small molecule agonists of H2AX - cell viability counter screen (AID 1224847; calls by dose curve; also: top concentration of the series differs between compounds; nearly all actives have a fitted effect of over 30% in size)
In short: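 Quantitative HTS viability measurement: CHO-K1 wild-type cells in serum (10% FBS) medium, short 3 hr drug exposure at 37C with 0.76% DMSO, CellTiter-Glo luminescent detection.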

[4] = qHTS RealTime-Glo MT Cell Viability Assay in HEK293 cells - 32 hour (AID 1224868); also: top concentration of the series differs between compounds; nearly all actives have a fitted effect of over 50% in size
In short: (§1)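 Nonlytic real-time viability readout: viable cells convert prosubstrate to NanoLuc substrate, giving luminescence proportional to live cell number. HEK293, 600 cells/well, compound added after 5 h, continuous culture at 37 C.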

[5] = A CellTox Green Cytotoxicity Assay to monitor cytotoxicity in HEK293 cells - 0 hour (AID 1224869); also: nearly all actives have a fitted effect of over 50% in size
In short: (§2)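 HEK293 cells premixed with CellTox Green dye were seeded at 600 cells/well and left 5 h at 37 C/5% CO2 before pin transfer of 23 nL compound in DMSO. Fluorescence from dye bound to dead-cell DNA was read during 40 h treatment.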

[6] = qHTS RealTime-Glo MT Cell Viability Assay in HepG2 cells - 40 hour (AID 1224870); also: nearly all actives have a fitted effect of over 50% in size
In short: (§3)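 HepG2 cells (600/well) mixed with RealTime-Glo MT reagent, settled 5 h at 37 C/5% CO2 before compound addition. Nonlytic NanoLuc luminescence from viable-cell prosubstrate reduction read repeatedly during 40 h treatment at 37 C.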

[7] = A CellTox Green Cytotoxicity Assay to monitor cytotoxicity in HEK293 cells - 40 hour (AID 1224871); also: nearly all actives have a fitted effect of over 45% in size
In short: as §2

[8] = qHTS RealTime-Glo MT Cell Viability Assay in HepG2 cells - 8 hour (AID 1224873); also: nearly all actives have a fitted effect of over 55% in size
In short: as §3

[9] = qHTS RealTime-Glo MT Cell Viability Assay in HEK293 cells - 40 hour (AID 1224874); settings: RealTime-Glo luminescence; max response: hits give low values; also: nearly all actives have a fitted effect of over 50% in size; also: potency is read from the fitted curve at half-maximal effect
In short: (§4)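 HEK293 cells mixed with RealTime-Glo reagents (NanoLuc plus cell-permeant prosubstrate) at 600 cells/well, preincubated 5 h at 37 C/5% CO2, then given 23 nL compound in DMSO. Nonlytic luminescence from viable cells was read at 0, 8, 16, 24, 32 and 40 h.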

[10] = A CellTox Green Cytotoxicity Assay to monitor cytotoxicity in HEK293 cells - 24 hour (AID 1224875); also: nearly all actives have a fitted effect of over 45% in size
In short: as §2

[11] = A CellTox Green Cytotoxicity Assay to monitor cytotoxicity in HepG2 cells - 16 hour (AID 1224876); also: nearly all actives have a fitted effect of over 45% in size
In short: (§5)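 HepG2 cells were seeded together with the CellTox Green dye at 600 cells/well, left 5 h at 37 C/5% CO2, then given compounds in DMSO. Fluorescence from dye bound to dead-cell DNA was read repeatedly over 40 h of treatment at 37 C.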

[12] = qHTS RealTime-Glo MT Cell Viability Assay in HepG2 cells - 32 hour (AID 1224877); also: nearly all actives have a fitted effect of over 55% in size; also: potency is read from the fitted curve at half-maximal effect
In short: (§6)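 Luminescence read-out: viable HepG2 cells reduce a prosubstrate to a NanoLuc substrate, giving a signal proportional to live cell number. Reads taken at 0, 8, 16, 24, 32 and 40 h of compound exposure at 37 C.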

[13] = A CellTox Green Cytotoxicity Assay to monitor cytotoxicity in HepG2 cells - 24 hour (AID 1224878); also: nearly all actives have a fitted effect of over 45% in size; also: potency is read from the fitted curve at half-maximal effect
In short: as §5

[14] = qHTS RealTime-Glo MT Cell Viability Assay in HEK293 cells - 0 hour (AID 1224880)
In short: as §4

[15] = qHTS RealTime-Glo MT Cell Viability Assay in HEK293 cells - 16 hour (AID 1224872)
In short: as §1

[16] = A CellTox Green Cytotoxicity Assay to monitor cytotoxicity in HepG2 cells - 40 hour (AID 1224879); also: nearly all actives have a fitted effect of over 40% in size; also: potency is read from the fitted curve at half-maximal effect
In short: as §5

[17] = qHTS assay to identify small molecule antagonists of the estrogen related receptor (ERR) signaling pathway from Tox21 library (AID 1224848); also: nearly all actives have a fitted effect of over 50% in size; also: potency is read from the fitted curve at half-maximal effect
In short: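 Luminescent reporter read-out (ONE-Glo) from NTP's ERR cell line after 18 h treatment at 37 C with DMSO-dissolved Tox21 compounds; cells pre-plated 6 h beforehand at 2,000 per well.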

[18] = qHTS assay to identify small molecule agonists of the estrogen related receptor (ERR) signaling pathway from Tox21 library (AID 1224849; calls by dose curve; also: nearly all actives have a fitted effect of over 15% in size); settings: ERR reporter cell line, ONE-Glo luciferase, 18 h; at 92.4 µM (top of the series) unless noted
In short: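 ERR reporter cell line (NTP) seeded, rested 6 h at 37 C/5% CO2, then pinned with Tox21 compounds in DMSO. After 18 h at 37 C, ONE-Glo luciferase luminescence was read following 30 min at room temperature.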

[19] = qHTS RealTime-Glo MT Cell Viability Assay in HepG2 cells - 24 hour (AID 1224867); also: nearly all actives have a fitted effect of over 50% in size
In short: as §6

[20] = qHTS assay to identify small molecule agonists of H2AX (AID 1224845; active = well fitted activation curve with a large enough effect in the signal ratio in the repeat runs, not every such curve was filed as active; the % refers to the signal ratio)
In short: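 Wild-type CHO-K1 cells, plated overnight, exposed 3hr at 37C to 15 concentrations (0.76% DMSO final). Lysed, then HTRF anti-pH2AX (S139) cryptate and anti-H2AX-d2 antibodies, 24 hr room temperature; 665/620 nm emission read.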
% is scaled to controls: 0 for no effect and ±100 for the full control effect.

CCOC(=O)C1=NN(c2ccccc2)C(=O)C1
inactive: Potency [1] | outcome [2] | Potency [3] | Potency [4] | Potency [5] | Potency [6] | Potency [7] | Potency [8] | max response [9] 1.57% | Potency [10] | Potency [11] | Potency [12] | Potency [13] | Potency [14]

C=CC(C)(CCC=C(C)C)OC(=O)c1ccccc1 (stereo not given)
inactive: Potency [1] | outcome [2] | Potency [4] | Potency [5] | Potency [15] | Potency [8] | max response [9] -13.6% | Potency [11] | Potency [12] | Potency [13] | Potency [16] | Potency [14]

CC(=O)N(O)CCCCCNC(=O)CCC(=O)N(O)CCCCCNC(=O)CCC(=O)N(O)CCCCCN
active: Potency [17] 26.6 µM | Potency [9] 21.3 µM
inactive: Potency [1] | outcome [2] | Potency [3] | activity change, positive = activation [18] -34.7% [at 42.5 µM] | Potency [5] | Potency [6] | Potency [7] | Potency [15] | Potency [8] | Potency [10] | Potency [11] | Potency [12] | Potency [13] | Potency [16] | Potency [14]

CCCCCCCC/C=C\CCCCCCCC(N)=O
inactive: Potency [1] | Potency [17] | activity change, positive = activation [18] -4.69% | Potency [19] | Potency [5] | Potency [6] | Potency [8] | Potency [14]
active: Potency [13] 24.5 µM | Potency [16] 34.7 µM

CCCCOc1cc(C(=O)OCCN(CC)CC)ccc1N
inactive: Potency [20] | outcome [2] | Potency [3] | Potency [19] | Potency [4] | Potency [5] | Potency [6] | Potency [15] | Potency [8] | max response [9] -18% | Potency [14]

CC[C@H](C)[C@@H](C(=O)O)n1sc2ccccc2c1=O
inactive: Potency [20] | outcome [2] | Potency [3] | Potency [4] | Potency [5] | Potency [7] | Potency [15] | max response [9] -0.529% | Potency [10] | Potency [11] | Potency [16] | Potency [14]
active: Potency [12] 49 µM

Oc1ccc(C(O)CNCCCCCCNCC(O)c2ccc(O)c(O)c2)cc1O (stereo not given)
inactive: Potency [1] | Potency [17] | activity change, positive = activation [18] 1.29% [at 42.5 µM] | Potency [19] | Potency [4] | Potency [5] | Potency [7] | Potency [8] | max response [9] 1.45% | Potency [10] | Potency [12] | Potency [13] | Potency [16] | Potency [14]

O=C1CCCCCO1
inactive: Potency [1] | Potency [19] | Potency [4] | Potency [5] | Potency [15] | Potency [8] | max response [9] 10.5% | Potency [10] | Potency [11] | Potency [13] | Potency [16] | Potency [14]

O=CNc1ccccc1
inactive: Potency [20] | outcome [2] | Potency [3] | Potency [17] | activity change, positive = activation [18] -1.57% | Potency [19] | Potency [5] | Potency [6] | Potency [7] | Potency [15] | max response [9] -8.05% | Potency [10] | Potency [11] | Potency [12] | Potency [13] | Potency [16] | Potency [14]

CCCCCCc1ccc(N)cc1
active: Potency [16] 49 µM
inactive: Potency [1] | activity change, positive = activation [18] -26.6% | Potency [19] | Potency [4] | Potency [5] | Potency [6] | Potency [7] | Potency [8] | max response [9] 4.72% | Potency [10] | Potency [12] | Potency [14]

CC(C)NCC(O)COc1ccc(CC(N)=O)cc1 (stereo not given)
inactive: Potency [1] | Potency [4] | Potency [5] | Potency [7] | Potency [15] | Potency [8] | max response [9] -1.4% | Potency [10] | Potency [11] | Potency [13] | Potency [16] | Potency [14]

C=CCCCCCC
inactive: Potency [20] | outcome [2] | Potency [3] | Potency [17] | activity change, positive = activation [18] 4.67% | Potency [19] | Potency [4] | Potency [5] | Potency [6] | Potency [15] | Potency [8] | max response [9] 9.99% | Potency [10] | Potency [11] | Potency [12] | Potency [13] | Potency [16] | Potency [14]

CCCCCCCCCCCCCCCCCBr
inactive: activation (H2AX phosphorylation) [20] -1.13% [at 31.6 µM] | activation [2] -0.885% [at 15.8 µM] | activity change, negative = cytotoxicity [3] 1.9% [at 31.6 µM] | activity change, negative = cytotoxicity [19] 0.544% [at 15.8 µM] | activity change, negative = cytotoxic [4] 6.52% [at 15.8 µM] | cytotoxicity [5] -0.244% [at 15.8 µM] | activity change, negative = cytotoxic [6] 11.3% [at 15.8 µM] | cytotoxicity increase [7] -9.92% [at 15.8 µM] | activity change, negative = cytotoxicity [15] -1.86% [at 15.8 µM] | max response [9] 3.16% | activity change [10] -8.25% [at 15.8 µM, hits give high values] | cytotoxicity increase [11] -9.75% [at 15.8 µM] | activity change, negative = cytotoxic [12] 4.28% [at 15.8 µM] | cytotoxicity [13] -11% [at 15.8 µM] | cytotoxicity increase [16] -11.7% [at 15.8 µM] | activity change, negative = cytotoxicity [14] -0.712% [at 15.8 µM]

CC(C)c1cccc(C(C)C)c1NC(=O)NS(=O)(=O)c1cc(C(C)(C)O)co1
inactive: Potency [20] | outcome [2] | Potency [3] | Potency [5] | Potency [6] | Potency [7] | Potency [15] | Potency [8] | max response [9] 6.33% | Potency [10] | Potency [11] | Potency [13] | Potency [16] | Potency [14]

C1CCC2OC2C1 (stereo not given)
inactive: Potency [20] | outcome [2] | Potency [3] | Potency [4] | Potency [5] | Potency [6] | Potency [7] | Potency [8] | max response [9] 4.85% | Potency [10] | Potency [11] | Potency [12] | Potency [13] | Potency [16] | Potency [14]

CC1=CC(=O)/C(=C(/C)O)C(=O)O1
inactive: Potency [20] | outcome [2] | Potency [3] | Potency [19] | Potency [4] | Potency [5] | Potency [6] | Potency [7] | Potency [15] | Potency [8] | max response [9] 16.6% | Potency [10] | Potency [12] | Potency [16] | Potency [14]

O=C(NN1CCCC1)NS(=O)(=O)c1ccc(Cl)cc1
inactive: Potency [20] | outcome [2] | Potency [3] | Potency [17] | activity change, positive = activation [18] 5.66% [at 42.5 µM] | Potency [4] | Potency [5] | Potency [6] | Potency [15] | Potency [8] | max response [9] 15.3% | Potency [10] | Potency [11] | Potency [12] | Potency [13] | Potency [16] | Potency [14]
